# GDH-TPI inh – inhibits GDH-TPI coupling enzymes, artifact for Mtb FBA screen; 360,000 tested, 1.2% active; inhibition, % at 4.8 µM; GDH-TPI coupled enzyme counterscreen, NADH absorbance; AID 588335; in the data active = inhibition above about 30%;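 note: 0% = DMSO wells and 100% = wells lacking the enzyme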
# Mtb FBA inh – inhibitors of M. tuberculosis fructose-bisphosphate aldolase. purified M. tuberculosis FBA, fluorescence read-out. inhibition, % at 1 µM. 360,000 tested, 2.3% active; in the data active = inhibition above about 27%;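 note: 0% = vehicle and 100% = reference inhibitor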
# BioA inh – blocks M. tuberculosis BioA enzyme activity | purified M. tuberculosis BioA enzyme, plate reader | inhibition, % at 9.99 µM | 360,000 tested, 0.096% active; in the data active = inhibition above about 40%
# Rv3671c protease – inhibits the M. tuberculosis serine protease Rv3671c. inhibition, % at 5.96 µM. P9WHR9. 320,000 tested, 0.048% active. AID 2606; in the data active = inhibition above about 38%;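 note: extracellular domain of Rv3671c used as enzyme; 0% = enzyme with DMSO and 100% = no enzyme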
# Target sequence (P9WHR9 whole entry, looked up, the tested form may be a part): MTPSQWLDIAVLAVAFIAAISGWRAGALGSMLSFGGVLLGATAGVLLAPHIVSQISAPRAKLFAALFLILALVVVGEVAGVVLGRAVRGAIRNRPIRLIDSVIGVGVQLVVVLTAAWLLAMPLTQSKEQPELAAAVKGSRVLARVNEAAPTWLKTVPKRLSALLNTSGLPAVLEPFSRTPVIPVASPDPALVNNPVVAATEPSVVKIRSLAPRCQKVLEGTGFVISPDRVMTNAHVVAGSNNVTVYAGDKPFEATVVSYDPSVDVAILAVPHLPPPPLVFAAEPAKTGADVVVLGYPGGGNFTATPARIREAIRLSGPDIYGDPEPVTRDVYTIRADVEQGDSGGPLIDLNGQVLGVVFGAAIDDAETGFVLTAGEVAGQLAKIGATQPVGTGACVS
# FadD28 FP inh – blocks FadD28 binding to the bisubstrate probe. fluorescence polarization. inhibition, % at 12.5 µM. 360,000 tested, 0.22% active; in the data active = inhibition above about 8.5%, passing the limit was not always enough
# An asterisk follows results filed as active; / = no result shown; + = active, no number. This is a sample that favours compounds with a hit; in the whole collection about 3% have one here.
SMILES,GDH-TPI inh,Mtb FBA inh,BioA inh,Rv3671c protease,FadD28 FP inh
N#Cc1c(-c2ccncc2)c2c([nH]c1=O)-c1ccccc1OC2,/,/,/,10.1,/
Cc1ccc(-c2csc(NS(=O)(=O)c3cccc(F)c3)n2)o1,11.9,5.8,3.0,7.4,16.1*
O=C(O)c1cc(-c2ccc(/C=N/Nc3ccc(Cl)cc3)o2)ccc1Cl,28.3,18.7,26.5,8.4,14.7*
O=S(=O)(Nc1cccc(-c2cn3c(n2)SCC3)c1)c1ccccc1F,7.7,1.4,-0.2,-16.0,-1.1
O=C(Nc1ccccc1C(=O)N/N=C/c1ccc(F)cc1)c1ccccc1Br,4.6,0.8,-0.2,-15.1,-12.0
Cc1ccc(S(=O)(=O)Nc2ccc3c(c2)C(=O)N([C@H](C)CO)C[C@@H](C)[C@@H](CN(C)C(=O)Nc2ccccc2)OCCCC[C@H](C)O3)cc1,/,/,-2.7,/,/
COc1cccc(/C=N/Nc2ncnc(Cl)c2N)c1O,31.6*,-4.2,/,4.8,1.1
Cc1ccc(C)c(NC(=O)C2CCCN(S(=O)(=O)c3c(C)noc3/C=C/N(C)C)C2)c1 (stereo unspecified),38.5*,-4.1,-0.8,-12.3,1.0
O=C(O)CN1C(=O)/C(=C/c2ccccc2Cl)Oc2ccccc21,17.1,129.9*,-0.3,-6.4,/
O=[N+]([O-])c1cc(-n2cnnn2)c(O)c([N+](=O)[O-])c1,31.1*,-3.1,-0.9,10.3,1.2
C[C@H](CO)N1C[C@H](C)[C@H](CN(C)C(=O)CC2CC2)Oc2ncc(C#Cc3cccnc3)cc2C1=O,/,/,5.6,/,/
COc1cccc(/C=N/Nc2nc3ccccc3[nH]2)c1O,35.8*,-3.9,3.8,7.6,-2.5
O=C(C[C@H]1CC[C@@H](NC(=O)Nc2ccccc2)[C@@H](CO)O1)NCc1ccccn1,/,/,-3.6,/,/
COCCN1C(=O)C(=O)/C(=C(/O)c2ccc(S(=O)(=O)N3CCOCC3)cc2)C1c1ccc(O)cc1 (stereo unspecified),32.9*,-3.1,-1.2,7.4,-2.4
O=c1[nH]c(CN(CCO)CCO)nc2c1C1(CCCCC1)Cc1ccccc1-2,16.4,0.6,-3.3,0.1,1.3
Cc1nc2nc(-c3cccnc3)nn2c(C)c1Cl,-3.1,-6.3,/,1.5,-0.5
Cc1cc(C(=O)N/N=C/c2c(C)[nH]c3ccccc23)n[nH]1,55.9*,-0.6,-0.4,-0.3,-0.5
CC(C)S(=O)(=O)c1nsc2nc(=O)c(/C=C3\C=Nc4ccccc43)c(N)n12,8.4,-7.6,0.9,-11.9,30.0*
Clc1cccc(Cl)c1/C=N/Nc1c(Cl)cncc1Cl,4.0,-0.4,/,-6.2,-0.7
COc1ccc(-c2c(NC(=O)c3ccco3)oc3ccccc3c2=O)cc1,40.2*,1.0,-4.6,-7.2,-1.3
N#Cc1nc(-c2cccs2)oc1NCCN1CCOCC1,31.6*,194.9*,3.2,1.4,-1.3
CCN1CCN(c2cc(C)c3cc(NC(=O)c4cc(OC)cc(OC)c4)ccc3n2)CC1,33.8*,3.4,0.3,15.6,-3.0
O=C(/C=C/c1cccc(O)c1)c1ccc(N2CCOCC2)cc1,43.0*,-2.4,2.1,7.9,-0.2
CC(=O)C1=C(O)C(=O)N(c2cccnc2)C1c1cccc([N+](=O)[O-])c1 (stereo unspecified),13.1,-2.8,/,6.2,0.1
COc1ccccc1NC(=O)N(C)C[C@H]1OCc2ccccc2-c2c(n(C)c3ccccc23)C(=O)N([C@@H](C)CO)C[C@@H]1C,/,/,-0.8,/,/
SMILES,GDH-TPI inh,Mtb FBA inh,BioA inh,Rv3671c protease,FadD28 FP inh
Cc1ccc2nc3c(cc(C#N)c(=O)n3-c3nccs3)c(=O)n2c1,7.3,+,/,-0.1,-3.0
O=c1cccc2n1Cc1cc3ccccc3nc1-2,31.7*,+,-0.5,-2.3,-1.3
CCC(C)Sc1cc(-c2nc3ccc(C)cn3c2NCc2ccccc2)ccc1OC (stereo unspecified),9.9,64.1*,-0.3,7.6,2.1
Cc1csc2ncc(C(=O)Nc3ccccc3F)c(=O)n12,30.8*,-1.7,-0.5,-1.5,-3.6
O=C(CN1CCOCC1)N/N=C/c1ccc(-c2ccc(C(=O)O)cc2)o1,35.4*,6.3,/,1.8,1.3
CNc1nc2sc3c(c2c(=O)n1C)CC(C)(C)SC3,8.2,184.9*,-1.9,1.5,-4.9
COc1ccc(C(=O)/C=C/N2CCCCC2)cc1OC,50.0*,0.1,-0.2,-10.9,0.6
CCOC(=O)C1CCN(CC(=O)c2ccc(O)c(C)c2O)CC1,32.2*,8.1,-2.3,-3.5,0.8
COc1cc(/C=N/N=C/c2cc(OC)c(O)c(OC)c2)cc(OC)c1O,34.6*,-4.4,/,-10.5,-1.4
O=C(/C=C/c1cccs1)Nc1ccc(S(=O)(=O)Nc2ncccn2)cc1,44.9*,1.6,-1.4,-12.2,-4.7
CC(C)OC(=O)c1c2nc3ccccc3nc2n2c1[nH]c(=O)c1ccccc12,/,/,/,2.9,/
C[C@H]1CN([C@@H](C)CO)C(=O)c2cccc(NS(=O)(=O)c3ccccc3)c2O[C@H]1CN(C)S(C)(=O)=O,/,/,-2.1,/,/
O=C(C[C@H]1C[C@H]2c3cc(NC(=O)C4CCOCC4)ccc3O[C@H]2[C@H](CO)O1)NCc1ccc2c(c1)OCO2,/,/,-0.6,/,/
COc1ccc(/C=N/NC(=O)CC(=O)NCc2cccnc2)c(OC)c1,17.7,-1.6,/,-2.1,-1.7
O=C(Nc1cccc(F)c1)N1C[C@H]2[C@@H](c3ccccc31)[C@@H](CO)N2C(=O)c1ccccc1F,/,/,1.8,/,/
CC1(C)CC(=O)C2=C(C1)Nc1ccccc1NC2c1ccccn1 (stereo unspecified),41.9*,-2.0,0.2,3.9,-1.7
Cc1ccc(-c2cc(C(=O)n3cnc4ccccc43)c3ccccc3n2)cc1C,7.9,50.5*,0.5,-2.0,-2.1
C[C@@H]1CN([C@@H](C)CO)C(=O)Cc2cc(NC(=O)CCCCCC(=O)Nc3ccccc3N)ccc2O[C@H]1CN(C)C,/,/,1.0,/,/
COc1ccccc1CNC(=O)CCc1c(C)nc2cc(-c3ccccc3OC)nn2c1C,9.3,16.5,/,-4.7,0.7
COC(=O)C1=C(O)/C(=C\c2ccc(OCC(=O)Nc3ccccc3)cc2)N=C1C,2.5,-0.9,-0.6,-4.0,-1.7
Cc1cc(CC(=O)O)c2oc(-c3ccoc3)cc(=O)c2c1,/,/,/,-2.1,/
O=C(O)c1cc(N/N=C/C=C/c2ccccc2[N+](=O)[O-])ccc1Cl,38.2*,-9.0,1.0,5.5,5.5

# Bioassay records deposited in PubChem BioAssay by several laboratories.
